12-LOX inh = ALOX12 (human) lipoxygenase inhibition. purified 12hLO, xylenol orange hydroperoxide absorbance. Potency, µM (doses to about 108 µM), usual class: inhibitors. actives 1.1% (n = 580,000). P18054
Target sequence (P18054 whole entry, looked up): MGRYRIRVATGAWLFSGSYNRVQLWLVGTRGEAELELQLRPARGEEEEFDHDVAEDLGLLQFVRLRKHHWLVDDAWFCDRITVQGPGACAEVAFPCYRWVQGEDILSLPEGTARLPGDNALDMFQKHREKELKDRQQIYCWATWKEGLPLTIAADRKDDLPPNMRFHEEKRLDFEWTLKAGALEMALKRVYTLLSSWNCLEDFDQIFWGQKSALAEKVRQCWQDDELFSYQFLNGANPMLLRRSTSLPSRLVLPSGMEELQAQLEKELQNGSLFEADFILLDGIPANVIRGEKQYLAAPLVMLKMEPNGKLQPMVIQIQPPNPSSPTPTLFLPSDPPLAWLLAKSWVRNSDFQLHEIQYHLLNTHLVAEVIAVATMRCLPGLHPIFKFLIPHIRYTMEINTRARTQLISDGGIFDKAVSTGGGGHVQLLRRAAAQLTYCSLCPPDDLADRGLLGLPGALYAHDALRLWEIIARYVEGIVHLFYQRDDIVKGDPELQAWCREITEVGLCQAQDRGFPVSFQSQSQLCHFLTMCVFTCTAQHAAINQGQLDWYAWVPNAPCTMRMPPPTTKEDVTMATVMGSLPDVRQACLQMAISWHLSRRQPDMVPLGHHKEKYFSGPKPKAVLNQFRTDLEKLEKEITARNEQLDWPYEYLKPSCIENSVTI
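Purified human 12hLO (150 nM final) in 25 mM Hepes, 0.01% Triton X-100, pH 7.0 was preincubated 15 min at room temperature with compound. Then 40 uM arachidonic acid was added, 30 min. Hydroperoxide was read by Fe-XO absorbance ratio 573/405 nm.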
A549 tox = counter-screen for Nrf2 inhibitors: cytotoxicity in A549 cells | A549 ARE-Fluc cells, CellTiter-Fluor viability, 18-24 h | Potency, µM (series often up to 46 µM), usual class: inhibitors | actives 0.16% (n = 390,000)
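A549 ARE_Fluc cells in 5% FBS OPTI-MEM were exposed to compounds in concentration-response for 18-24 h at 37 deg C. Viability was read by CellTiter-Fluor fluorescence (Ex 405/Em 525) after 30 min, before the luciferase read.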
Nrf2 activator = Nrf2 pathway activation; AREc32 ARE-luciferase reporter (MCF7-derived line), luminescence, 24 h; Potency, µM (series often up to 46.1 µM), hits mostly activators; actives 0.31% (n = 410,000); note: nearly all actives have a fitted effect of over 65% in size
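ARE activation measured as luciferase luminescence (Steady-Glo, 30 min RT) in AREc32_Fluc cells after 24 hr compound exposure at 37 deg C, 5% CO2; cells seeded overnight at 1000/well in OPTI-MEM, 5% FBS.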
IDH1 R132H inh = human IDH1 R132H inhibition. IDH1-R132H enzyme, NADPH consumption, diaphorase/resazurin fluorescence. Potency, µM (titrated, usually from 76.6 µM), most hits filed as inhibitors. actives 0.093% (n = 390,000). AID 602179; note: nearly all actives have a fitted effect of over 65% in size
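IDH1-R132H (0.5 ug/mL dispensed) in pH 7.5 Tris buffer was preincubated 30 min with compound, then given a substrate mix of 0.016 mM NADPH and 2 mM alpha-KG for 80 min at room temperature; remaining NADPH was read by diaphorase/resazurin fluorescence.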
Nrf2 block = Nrf2 pathway inhibition; AID 504444; actives 2.1% (n = 360,000); Potency, µM (titrated, usually from 46 µM), most hits filed as inhibitors; A549 ARE-Fluc reporter, luciferase luminescence, 18-24 h; note: nearly all actives have a fitted effect of over 60% in size
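Nrf2 activity is the BugLite luminescence, read 15 min after reagent at room temperature, following CellTiter-Fluor cytotoxicity readout (30 min, 37C). Compound titrations were applied for 18-24 h to 5000 A549 ARE_Fluc cells/well in 5% FBS OPTI-MEM.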
LDHA block = inhibitors of human lactate dehydrogenase A; P00338; purified LDHA, NADH/diaphorase-resazurin fluorescence; hits give low values; activity change, % (values are at about 110 or 230 µM); actives 0.15% (n = 480,000); AID 1347041; in the data active = activity change below about -30%; inconclusive = mostly about -25% to -30%
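Resorufin fluorescence (ex540/em590), read at 0 and 20 min after diaphorase/resazurin addition, reports the NADH left after a 5 min room-temperature reaction of 2 nM human LDH5 with 0.06 mM NADH and 0.2 mM pyruvate.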
Numbers stand for hits; 0 = inactive; ? = inconclusive; - = no result given; [ ] = dose if it differs, or a comment. Compounds with a hit are over-represented: about 2.7% of the library has one in this group of screens. Unless noted, calls come from the whole dose curve; as a rule, active = well fitted curve in the direction sought with a large enough effect; inconclusive = small, poorly fitted or top-dose-only effect, or another doubt; inactive = no such curve, though single readings can be large; an effect the other way counts as inactive or inconclusive.

SMILES	12-LOX inh	A549 tox	Nrf2 activator	IDH1 R132H inh	Nrf2 block	LDHA block
COc1ccc(N2C(=O)/C(=C/c3cc(C)n(-c4ccc(C)cn4)c3C)C(=O)NC2=S)c(OC)c1	35µM	0	0	0	0	0
CCC(CC)c1cc([C@H]2CN3CC[C@H]2C[C@@H]3CNC(=O)Nc2ccc(C(C)=O)cc2)nc(-c2ccncc2)n1	0	-	-	-	-	-
COC1/C=C/C=C(\C)Cc2cc(O)c(Cl)c(c2)N(C)C(=O)CC(OC(=O)C(C)C)C2(C)OC2C(C)C2CC1(O)NC(=O)O2 (stereo not given)	0	?	0	0	8.2µM	0
Cc1ccc(OCC(=O)N2CCN(Cc3cccnc3)CC2)cc1	0	0	0	0	0	-32
CNCc1cn(C[C@H]2CC3CCN2C[C@@H]3C(=O)N(C)C)nn1 (stereo not given in full)	0	-	-	-	-	-
C=C[C@H]1CN2CC[C@H]1C[C@@H]2CNS(=O)(=O)c1cccc(C#N)c1	0	-	-	-	-	-
C/C(=C\c1ccc2c(c1)OCO2)[N+](=O)[O-]	14µM	-	-	-	-	0
CNc1ccc2oc(C[C@H]3O[C@@]4(CC[C@H]3C)O[C@H]([C@H](C)C(=O)c3ccc[nH]3)[C@H](C)C[C@H]4C)nc2c1C(=O)O	?	3.7µM	0	0	1.2µM	0
COc1ccc(-c2cc([C@H]3CN4CC[C@H]3C[C@@H]4CNC(=O)C3CCCCC3)n(C)n2)cc1OC	0	-	-	-	-	-
COc1cncc(-c2cc3c(cc2OC)C2(CCN(C(C)=O)CC2)C(=O)N3)c1	0	-	-	-	-	-
COc1ccc(CN2C(=O)NC(=O)/C(=C\c3cccc(OC)c3OC)C2=O)cc1	?	0	0	0	0	-31
COc1cc2c(cc1OCc1ccccc1)N(C(=O)c1cc3ccccc3n1C)CC21CCN(C)CC1	32µM	-	-	-	-	-
COC(=O)C(O)(c1ccc(NC(=O)Oc2ccccc2)cc1)C(F)(F)F (stereo not given)	0	0	0	0	0	0
CC(C)(C)CC(=O)N1C[C@@H]2C[C@H](C1)c1ccc(NC(=O)Nc3cccc(F)c3)c(=O)n1C2	0	-	-	-	-	-
COc1ccccc1NC(=O)Nc1ccc2n(c1=O)C[C@H]1C[C@@H]2CN(C2CCOCC2)C1	13µM	-	-	-	-	-
Cc1ccc(OCC(=O)N2CCN(Cc3ccc(F)cc3)CC2)cc1	?	0	0	-	0	0
COc1cc2cc(c1Cl)N(C)C(=O)C[C@H](OC(=O)C(C)C)[C@]1(C)O[C@H]1[C@H](C)[C@@H]1C[C@@](O)(NC(=O)O1)[C@H](OC)C=CC=C(C)C2	0	-	-	-	-	-
Cc1cccc(OCC(=O)N2CCN(Cc3cccnc3)CC2)c1	0	0	0	0	0	-33
CC(=O)Nc1ccc(S(=O)(=O)N2Cc3ccccc3-n3nncc3C2)cc1	0	-	0	0	-	-30
CC(C)Cn1c(O)c(N=NC(=O)c2cccc(S(=O)(=O)N3CCCCC3)c2)c2ccccc21	0	?	0	0	21µM	0
COc1cc(CN2CCNCC2)cc(OC)c1OC	6.3µM	0	0	0	0	0
O=[N+]([O-])c1ccc(Nc2ccccc2)cc1	0	0	0	0	0	0
CCOC(=O)C1(c2ccccc2)CCN(CCC(=O)Nc2cccc(Br)c2)CC1	20µM	0	0	0	0	0
CNc1ccc2oc(C[C@@H]3OC4(CC[C@@H]3C)O[C@H]([C@@H](C)C(=O)c3ccc[nH]3)[C@H](C)C[C@H]4C)nc2c1C(=O)O (stereo not given in full)	0	-	-	-	-	-
N#CC(C#N)=NNc1ccc(S(N)(=O)=O)cc1	0	?	0	0	0	-45
SMILES	12-LOX inh	A549 tox	Nrf2 activator	IDH1 R132H inh	Nrf2 block	LDHA block
COc1ccc(-c2c(C)c3cc(OC(=O)N(C)C)ccc3oc2=O)cc1	0	-	-	-	-	-33
c1ccc(Nc2ccc(Nc3ccccc3)cc2)cc1	14µM	0	0	0	0	0
COc1ccc2c(c1)C1(CCN(C(=O)Nc3ccc4c(c3)OCO4)C1)C(=O)N2C (stereo not given)	0	-	-	-	-	-
COc1ccc(OC)c(N2C(=O)NC(=O)/C(=C/c3ccc([N+](=O)[O-])s3)C2=O)c1	40µM	?	0	0	0	0
O=C1CC(=O)N(Cc2ccccc2)C(=S)N1	25µM	0	0	0	0	0
O=C(N/N=C/c1c(O)n(CCC2=CCCCC2)c(=O)[nH]c1=O)c1ccccc1	?	0	0	0	0	0
O=C(NCc1ccc(F)cc1)[C@H]1CN2CC[C@H]1C[C@@H]2Cn1cc(C2(O)CCCC2)nn1	0	-	-	-	-	-
COCC1(CNC2CCN(C)CC2)C[C@@H](O)[C@@H](O)C1 (stereo not given in full)	0	-	-	-	-	-
O=C(N/N=C/c1c(O)n(CCC2=CCCCC2)c(=S)[nH]c1=O)c1ccccc1	28µM	0	0	0	0	0
CC12CCC3C(CCC4C/C(=N\O)CCC43C)C1CCC2O (stereo not given)	0	-	-	-	-	0
CNCc1cn(C[C@H]2CC3CCN2C[C@@H]3C(=O)NCc2ccc(F)cc2)nn1 (stereo not given in full)	0	-	-	-	-	-
COCCC(=O)N1[C@H]2CC[C@@H]1c1cnc(-c3ccc(F)cc3)nc1C2	0	-	-	-	-	-
O=C(Cn1cc(C=C2C(=O)NC(=O)NC2=O)c2ccccc21)NCC1CCCO1 (stereo not given)	13µM	0	0	0	0	0
c1ccc2nc3ccccc3nc2c1	0	?	0	0	21µM	0
COc1ccc(-c2c(C)c3ccc(OC(=O)N(C)C)cc3oc2=O)cc1	0	-	-	-	-	0
Cc1ncc2c(n1)C[C@@H]1CC[C@H]2N1C(=O)CC1CCCC1	0	-	-	-	-	-
CN1C(=O)C(=Cc2ccccc2OCc2ccc(Cl)cc2)C(=O)N(C)C1=O	?	0	0	0	?	0
COc1ccc(C(=O)N2[C@H]3CC[C@@H]2c2cnc(-c4ccc(F)cc4)nc2C3)cc1OC	0	-	-	-	-	-
C/C(=C\c1ccc(N(C)C)cc1)[N+](=O)[O-]	0	?	?	0	23µM	0
O=C1NC(=O)C(=Cc2cc(Cl)ccc2OCc2ccc(C(=O)O)cc2)C(=O)N1	0	0	0	0	0	-90
c1ccc(-c2ncc3c(n2)C[C@@H]2CC[C@H]3N2)cc1	0	-	-	-	-	-
Cc1cc(NC(=O)CCl)no1	0	?	?	0	16µM	0
COC(=O)C(O)(c1ccc(NC(=S)NC(=O)c2ccccc2)cc1)C(F)(F)F (stereo not given)	?	0[1.84 µM]	0	0	16µM	0
O=c1c2ccccc2[se]n1-c1ccccc1	?	0	?	?	0	-108
COc1ccc(OC)c(S(=O)(=O)N2[C@H]3CC[C@@H]2c2cnc(C)nc2C3)c1	0	-	-	-	-	-
O=C(O)Cn1cc(C=C2C(=O)NC(=O)NC2=O)c2ccccc21	0	0	0	0	0	0
